# Experimental data reported in the supplement of paper PMC4237247.
# Test system: HeLa
# Experiment: percent cells in G1 phase; higher = more G1 arrest
# Settings: 10 µM; 20 h; hit class: G1-phase inhibitor
# Method: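 HTS of 79,827 drug-like compounds at 10 uM. HeLa cells in 384-well plates were treated for 20 h, fixed, stained with Vybrant DyeCycle Green and scanned on an Acumen eX3 cytometer to give per-well cell cycle profiles (% cells in each phase). The plate Z' was 0.51. Only hits are listed: G1 hits >4 SD and S hits >5 SD from the mean.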
row,Structure (SMILES),percent cells in G1 phase [%]
1,C[C@@]12C(=O)OC(=O)[C@]1(C)[C@H]1CC[C@@H]2O1,70.6
2,CNc1ccc2oc(C[C@H]3O[C@@]4(CC[C@H]3C)O[C@H]([C@H](C)C(=O)c3ccc[nH]3)[C@H](C)C[C@H]4C)nc2c1C(=O)O,84.7
3,O=[N+]([O-])c1ccc(NCCO)c2ncccc12,69.5
4,C/C(=C\c1ccc(Cl)cc1)[N+](=O)[O-],69.2
5,C/C=C(/C)C(=O)O[C@H]1C(C)=C2[C@H]([C@@H]1OC(=O)CCCCCCC)[C@@](C)(OC(C)=O)C[C@H](OC(=O)CCC)[C@@]1(O)[C@H]2OC(=O)[C@@]1(C)O,81.5
6,CC(C)(C)c1cc(C=C(C#N)C#N)cc(C(C)(C)C)c1O,75.1
7,C[C@@H]1O[C@@H](O[C@H]2C[C@@H](O)[C@]3(CO)[C@H]4[C@H](O)C[C@]5(C)[C@@H](C6=CC(=O)OC6)CC[C@]5(O)[C@@H]4CC[C@]3(O)C2)[C@H](O)[C@H](O)[C@H]1O,70.1
8,CNC1CC2OC(C)(C1OC)n1c3ccccc3c3c4c(c5c6ccccc6n2c5c31)C(=O)NC4 (centres undefined),86.7
9,C[C@@H]1C[C@@H]([C@H](O)CC2CC(=O)NC(=O)C2)C(=O)[C@@H](C)C1 [Cycloheximide],77
